Read-out in test [1]: Tissue Factor, F3 (gene 2152)
As to the kind of experiment: BSK_CASM3C_TissueFactor: BioMAP Diversity Plus: CASM3C Assay for Tissue Factor Biomarker Activity (AID 2283052).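 Note: cell surface tissue factor protein level read by ELISA.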 The note with it: primary human coronary artery smooth muscle cells; actives raise or lower the signal.

Read-out in test [2]: Interferon-gamma inducible Protein 10 (IP10), CXCL10 (gene 3627)
As to the kind of experiment: BSK_hDFCGF_IP10: BioMAP Diversity Plus: hDFCGF Assay for Interferon-gamma inducible Protein 10 (IP10) Biomarker Activity (AID 2283053). The note with it: primary human foreskin fibroblasts; actives raise or lower the signal. In a few lines: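 Human foreskin fibroblast primary cells (hDFCGF system) were dosed with chemical and assayed at 24 h; IP-10 measured by ELISA. Activity fitted bidirectionally relative to DMSO negative control as baseline.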

Read-out in test [3]: Urokinase-type plasminogen activator receptor (uPAR), PLAUR (gene 5329)
As to the kind of experiment: BSK_CASM3C_uPAR: BioMAP Diversity Plus: CASM3C Assay for Urokinase-type plasminogen activator receptor (uPAR) Biomarker Activity (AID 2283054).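 Note: cell-surface uPAR protein level quantified by ELISA.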 The note with it: primary human coronary artery smooth muscle cells; actives raise or lower the signal.

Read-out in test [4]: Vascular cell adhesion molecule 1 (VCAM1), VCAM1 (gene 7412)
In words: BSK_CASM3C_VCAM1: BioMAP Diversity Plus: CASM3C Assay for Vascular cell adhesion molecule 1 (VCAM1) Biomarker Activity (AID 2283055).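 Note: VCAM-1 protein level quantified by ELISA on the cells.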 The note with it: primary human coronary artery smooth muscle cells; actives raise or lower the signal.

Read-out in test [5]: Collagen III, COL3A1 (gene 1281)
In words: BSK_hDFCGF_CollagenIII: BioMAP Diversity Plus: hDFCGF Assay for Collagen III Biomarker Activity (AID 2283056). The note with it: primary human foreskin fibroblasts; actives raise or lower the signal. In a few lines: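 Human foreskin primary fibroblasts were exposed to test chemicals for 24 h, after which collagen III was quantified by ELISA. Activity was fitted bidirectionally against DMSO as negative control and baseline.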

Read-out in test [6]: Interleukin-8 (IL8), CXCL8 (gene 3576)
In words: BSK_hDFCGF_IL8: BioMAP Diversity Plus: hDFCGF Assay for Interleukin-8 (IL8) Biomarker Activity (AID 2283058). The note with it: primary human foreskin fibroblasts; actives raise or lower the signal. Put shortly:
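hDFCGF human dermal fibroblasts; 24 h chemical exposure; IL-8 by ELISA; bidirectional curve fit vs DMSO baseline; gain or loss of signal scored.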

Test [7] can be described thus: BSK_hDFCGF_Proliferation: Cell Proliferation Assessment in the BioMAP Diversity Plus: hDFCGF Assay (AID 2283059).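 Note: curves fitted for both rise and fall of signal versus DMSO baseline.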 The note with it: primary human foreskin fibroblasts. Put shortly:
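Sub-confluent human foreskin fibroblast cultures receive test chemical […]. Relative cell number is quantified by sulforhodamine B staining (0.1%, after 10% TCA fixation) at 560 nm, with bidirectional fitting referenced to DMSO.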

Read-out in test [8]: Macrophage colony-stimulating factor (MCSF), CSF1 (gene 1435)
In words: BSK_hDFCGF_MCSF: BioMAP Diversity Plus: hDFCGF Assay for Macrophage colony-stimulating factor (MCSF) Biomarker Activity (AID 2283060). As to conditions: primary human foreskin fibroblasts; actives raise or lower the signal. In a few lines:
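Human foreskin primary fibroblasts were treated with test chemical for 24 h, and M-CSF was then measured by ELISA. Data were fitted bidirectionally against DMSO as the negative control and activity baseline.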

Test [9] can be described thus: BSK_hDFCGF_SRB: Viability Assessment in the BioMAP Diversity Plus: hDFCGF Assay (AID 2283061).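 Note: cells exposed to compound for 24 h before the read.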 As to conditions: primary human foreskin fibroblasts. Put shortly: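 Human foreskin primary fibroblasts were treated with compound and assessed 24 h after dosing. Total protein was measured by sulforhodamine B staining (0.1% SRB after 10% TCA fixation, 560 nm read) as a cytotoxicity marker, with bidirectional fitting against DMSO baseline.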

Read-out in test [10]: TIMP metallopeptidase inhibitor 1 (TIMP1), TIMP1 (gene 7076)
As to the kind of experiment: BSK_hDFCGF_TIMP1: BioMAP Diversity Plus: hDFCGF Assay for TIMP metallopeptidase inhibitor 1 (TIMP1) Biomarker Activity (AID 2283062). The note with it: primary human foreskin fibroblasts; actives raise or lower the signal. Put shortly:
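Primary human foreskin fibroblasts in the hDFCGF system were dosed with compound for 24 h, then TIMP-1 was measured by ELISA. Activity was fitted bidirectionally relative to DMSO control; parallel SRB staining assessed cytotoxicity.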

Read-out in test [11]: Monokine induced gamma interferon (MIG), CXCL9 (gene 4283)
As to the kind of experiment: BSK_hDFCGF_MIG: BioMAP Diversity Plus: hDFCGF Assay for Monokine induced gamma interferon (MIG) Biomarker Activity (AID 2283063). The note with it: primary human foreskin fibroblasts; actives raise or lower the signal. In a few lines: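 ELISA read-out of MIG from primary human dermal fibroblasts 24 h post-dosing. Gain or loss of signal fitted bidirectionally, DMSO as baseline.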

Read-out in test [12]: Matrix Metallopeptidase 1 (MMP1), MMP1 (gene 4312)
In words: BSK_hDFCGF_MMP1: BioMAP Diversity Plus: hDFCGF Assay for Matrix Metallopeptidase 1 (MMP1) Biomarker Activity (AID 2283064). The note with it: primary human foreskin fibroblasts; actives raise or lower the signal. Put shortly: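 hDFCGF primary fibroblasts (human foreskin); chemical added; 24 h; MMP1 by ELISA; bidirectional fit vs DMSO.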

Read-out in test [13]: Vascular cell adhesion molecule 1 (VCAM1), VCAM1 (gene 7412)
As to the kind of experiment: BSK_hDFCGF_VCAM1: BioMAP Diversity Plus: hDFCGF Assay for Vascular cell adhesion molecule 1 (VCAM1) Biomarker Activity (AID 2283065). As to conditions: primary human foreskin fibroblasts; actives raise or lower the signal. Put shortly: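 Primary human foreskin fibroblasts (hDFCGF system) were dosed with chemical and VCAM-1 was measured by ELISA 24 h later. Bidirectional curve fitting used DMSO as negative control and activity baseline.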

Read-out in test [14]: Plasminogen activator inhibitor-1 (PAI1), SERPINE1 (gene 5054)
In words: BSK_hDFCGF_PAI1: BioMAP Diversity Plus: hDFCGF Assay for Plasminogen activator inhibitor-1 (PAI1) Biomarker Activity (AID 2283066). As to conditions: primary human foreskin fibroblasts; actives raise or lower the signal. Put shortly:
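Human foreskin fibroblasts in the hDFCGF system were dosed with compound for 24 h; PAI-1 was quantified by ELISA. Bidirectional curve fitting used DMSO as negative control and baseline.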

Read-out in test [15]: Intercellular Adhesion Molecule 1 (ICAM1), ICAM1 (gene 3383)
As to the kind of experiment: BSK_KF3CT_ICAM1: BioMAP Diversity Plus: KF3CT Assay for Intercellular Adhesion Molecule 1 (ICAM1) Biomarker Activity (AID 2283067). As to conditions: primary human keratinocytes with fibroblasts; actives raise or lower the signal. In a few lines:
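Human keratinocyte plus foreskin fibroblast primary co-culture was exposed to chemical for 24 h. ICAM-1 was then quantified by ELISA, and the data were fit bidirectionally against DMSO as the negative control and baseline.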

Read-out in test [16]: Interferon-gamma inducible Protein 10 (IP10), CXCL10 (gene 3627)
As to the kind of experiment: BSK_KF3CT_IP10: BioMAP Diversity Plus: KF3CT Assay for Interferon-gamma inducible Protein 10 (IP10) Biomarker Activity (AID 2283068). As to conditions: primary human keratinocytes with fibroblasts; actives raise or lower the signal. In a few lines:
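ELISA read-out of IP-10 after 24 h chemical dosing of human skin primary co-culture (keratinocytes, foreskin fibroblasts). Gain or loss of signal relative to DMSO, bidirectional curve fit.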

The nature of test [17]: BSK_KF3CT_SRB: Viability Assessment in the BioMAP Diversity Plus: KF3CT Assay (AID 2283069).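 Note: fitted for both signal gain and loss against DMSO baseline.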 The note with it: primary human keratinocytes with fibroblasts. Put shortly: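 Keratinocytes co-cultured with foreskin fibroblasts (human primary); chemical added, 24 h; fix 10% TCA, stain 0.1% SRB, A560. Bidirectional fit vs DMSO.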
Read-out in test [18]: Interleukin-1 alpha (IL1a), IL1A (gene 3552)
As to the kind of experiment: BSK_KF3CT_IL1a: BioMAP Diversity Plus: KF3CT Assay for Interleukin-1 alpha (IL1a) Biomarker Activity (AID 2283070). The note with it: primary human keratinocytes with fibroblasts; actives raise or lower the signal. Put shortly:
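Chemicals were dosed onto co-cultured human keratinocytes and foreskin fibroblasts, IL-1a was quantified by ELISA at 24 h, and activity was fitted in both directions relative to DMSO controls.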

Read-out in test [19]: Epidermal growth factor receptor (EGFR), EGFR (gene 1956)
In words: BSK_hDFCGF_EGFR: BioMAP Diversity Plus: hDFCGF Assay for Epidermal growth factor receptor (EGFR) Biomarker Activity (AID 2283057). As to conditions: primary human foreskin fibroblasts; actives raise or lower the signal. Put shortly: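 Primary human foreskin fibroblasts were exposed to compound for 24 h, after which cell-surface EGFR was quantified by ELISA. Activity was fitted bidirectionally against the DMSO negative control as baseline.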

Read-out in test [20]: TIMP metallopeptidase inhibitor 2 (TIMP2), TIMP2 (gene 7077)
In words: BSK_KF3CT_TIMP2: BioMAP Diversity Plus: KF3CT Assay for TIMP metallopeptidase inhibitor 2 (TIMP2) Biomarker Activity (AID 2283071). The note with it: primary human keratinocytes with fibroblasts; actives raise or lower the signal. In a few lines:
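Human primary keratinocyte/foreskin fibroblast co-culture dosed with chemical and sampled at 24 h. TIMP-2 levels quantified by ELISA; bidirectional fitting against DMSO negative control as baseline.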

Active and inactive are the calls of the source. Rule for the calls: active = hit-call score of the fitted dose curve at least 0.9, where 1 is the maximum; inactive = score below 0.9.

In the case of `Cc1ccc(N(C)C)cc1`, the outcome in [1], in test [2], in [3], in [4], in test [5] and in test [6] was inactive. Also, the outcome in test [7], in test [8], in test [9], in [10], in test [11] and in test [12] was inactive. Further, the result in test [13], in test [14], in test [15], in [16], in test [17] and in test [18] was inactive.

As for `CN1CCCC1=O`, the outcome in test [1], in test [2], in test [3], in [4], in [5] and in test [19] was inactive. Besides, the outcome in test [6], in [8], in [9], in test [10], in [11] and in [12] was inactive. Also, the result in test [13], in test [14], in test [15], in test [16], in test [17] and in test [18] was inactive. Also, the outcome in [20] was inactive.

For the molecule `Nc1nc(N)c2nc(CNc3ccc(C(=O)N[C@@H](CCC(=O)O)C(=O)O)cc3)cnc2n1`, the outcome in [1], in [2], in test [3], in test [4], in [5] and in [19] was inactive. For the same molecule, the result in [6], in [8], in test [9], in test [10], in test [11] and in [12] was inactive. In addition, the outcome in [13], in [14], in test [15], in test [16], in test [17] and in [18] was inactive. The result in test [20] was inactive.

As for `NC(=O)Cn1c(=O)cc(CCN2CCN(c3nccc4sccc34)CC2)c2ccc(F)cc21`, the outcome in test [1], in [2], in test [3], in test [4], in test [5] and in test [6] was inactive. Also, the outcome in test [7], in test [8], in [9], in test [10], in [11] and in [12] was inactive. For the same molecule, the result in test [13], in test [14], in test [15], in [16], in test [17] and in test [18] was inactive.

Consider `Cc1ccc(Cl)cc1`, for which the result in test [1], in test [2], in [3], in [4], in test [5] and in [6] was inactive. Moreover, the result in test [8], in test [9], in test [10], in [11], in [12] and in [13] was inactive. Moreover, the outcome in test [14], in test [15], in test [16], in [17] and in [18] was inactive. The AC50 – broadly, the concentration at which the activity in the assay is half-maximal – in [7] was 148 nM (active).

In the case of `Cc1cccc([N+](=O)[O-])c1C`, the result in test [1], in test [2], in test [3], in test [4], in test [5] and in [19] was inactive. Moreover, the result in test [6], in [8], in test [9], in test [10], in [11] and in test [12] was inactive. Also, the result in test [13], in [14], in test [15], in test [16], in test [17] and in test [18] was inactive. For the same molecule, in [20], the outcome was inactive.

For the molecule `CCCCCC(=O)O`, the result in test [1], in test [2], in test [3], in test [4], in [5] and in test [19] was inactive. Also, the outcome in [6], in test [8], in test [9], in test [10], in test [11] and in [12] was inactive. The result in test [13], in test [14], in [15], in test [16], in test [17] and in [18] was inactive. Also, in [20], the result was inactive.

Values taken from PubChem BioAssay (EPA / NIEHS).
